Reference: ChEMBL document CHEMBL1157539, “Thousands of chemical starting points for antimalarial lead identification” (Nature, 2010)

How the values were obtained:
Assay type in all cases: functional
[1] = system: Plasmodium falciparum; assay: GSK_TCMDC: Inhibition of Plasmodium falciparum 3D7 in whole red blood cells, using parasite LDH activity as an index of growth. Test compounds present at 2uM
[2] = system: Plasmodium falciparum; assay: GSK_TCMDC: Inhibition of Plasmodium falciparum Dd2 in whole red blood cells, using parasite LDH activity as an index of growth. Test compounds present at 2uM
[3] = system: HepG2; assay: GSK_TCMDC: Percent inhibition of human HepG2 cell line. Test compounds present at 10uM.

| Compound | Inhibition [1] [%] | Inhibition [2] [%] | Inhibition [3] [%] |
| --- | --- | --- | --- |
| Cc1cccc2nc(-c3ccc(-c4ccc(CNCCc5ccncc5)cc4)cc3)[nH]c12.O=C(O)C(F)(F)F | 100 | 98 | 34 |
| CN(C)CCCN1CCN(C(=O)c2cccc(-c3noc(C(F)(F)F)n3)c2)CC1 | 92 | 60 | 0 |
| Br.Cc1ccc(OCCCCON2C(=N)N=C(N)NC2(C)C)cc1C | 94 | 97 | 61 |
| COc1ccccc1C1CCN(C2CCC(NC(=O)c3cc(-c4ccc(Cl)cc4)cs3)CC2)CC1 (stereo not drawn) | 100 | 100 | 61 |
| Cl.N=C(N)NN=Cc1c2ccccc2c(Cl)c2c(Cl)cccc12 | 91 | 72 | 71 |
| O=C1Nc2ccccc2/C1=N/NC(=S)N1CCOCC1 | 95 | 75 | 51 |
| O=C(Nc1ccc(F)c(F)c1)c1ccc(CN2CCCN(Cc3cccc(F)c3)CC2)cc1.O=C(O)C(F)(F)F | 83 | 12 | 51 |
| COc1ccc(C(=O)C2CC2CN(C)CCC(O)c2ccc(Cl)c(Cl)c2)cc1 (stereo not drawn) | 94 | 86 | 24 |
| Cc1sc(N2CCCCC2)nc1C(=O)Nc1ccc(F)cc1C(F)(F)F.O=C(O)C(F)(F)F | 86 | 35 | 0 |
| Cc1ccc2c(NC(=O)Nc3ccc(N(C)C)cc3)cc(C)nc2c1 | 98 | 20 | 0 |
| CC1(C)CCC(=Cc2ccc(Cl)cc2)CC1(O)Cn1ccnc1 (stereo not drawn) | 99 | 74 | 0 |
| Cl.N=C(N)c1cc(Br)cc(NC(=O)Nc2cc(Br)cc(C(=N)N)c2)c1 | 93 | 76 | 0 |
| O=C(Nc1ccc(C(=O)N2CCN(CCN3CCN(c4cccc(C(F)(F)F)c4)CC3)CC2)cc1)c1ccc(C(F)(F)F)cc1 | 95 | 28 | 39 |
| O=C(c1cccc(Br)c1)N1CCN(c2ccc([N+](=O)[O-])c(NC3CC3)c2)CC1 | 99 | 100 | 5 |
| COc1ccc(NC(=O)/C=C/c2ccccc2Cl)cc1OCCN1CCC(N2CCCCC2)CC1 | 100 | 49 | 3 |
| COc1cccc(C(=O)NCCc2cccc(Cl)c2)c1OCc1ccccc1 | 85 | 0 | 0 |
| CN(C)c1ccc(CN2CCC(CNC(=O)c3cc(-c4cccc(F)c4)cs3)C2)cc1.O=C(O)C(F)(F)F (stereo not drawn) | 96 | 13 | 48 |
| COc1cc(N(Cc2ccccc2C)S(=O)(=O)Cc2ccccc2[N+](=O)[O-])c(OC)cc1Cl | 94 | 44 | 16 |
| Cl.O=c1ccc2ncc(Cl)c3c2n1CC3CN1CCC(NCc2cc3c(cn2)OCCO3)CC1 (stereo not drawn) | 96 | 29 | 27 |
| Br.C[C@@H](COc1ccc(-c2ccccc2)cc1)CON1C(N)=NC(N)=NC1(C)C | 96 | 96 | 62 |
| CS(=O)(=O)c1ccc(CCNCc2ccc(-c3cccc(-c4nc5ccccc5[nH]4)c3)cc2)cc1.O=C(O)C(F)(F)F | 100 | 99 | 40 |

| Compound | Inhibition [1] [%] | Inhibition [2] [%] | Inhibition [3] [%] |
| --- | --- | --- | --- |
| CCCCOc1ccc(-c2nc3ccccc3[nH]2)cc1 | 86 | 82 | 21 |
| COc1ccc2ncc(F)c([C@@H](O)CN3CCC(NCc4cc5c(cn4)OCS5)CC3)c2c1.Cl | 100 | 98 | 16 |
| O=C(Nc1cccc(-c2nn3ccccc3c2-c2ccnc(Nc3cccc(-c4cnco4)c3)n2)c1)C1CCCCC1 | 95 | 99 | 71 |
| FC(F)(F)c1ccc2[nH]c(-c3ccc(-c4ccc(CN5CCN(c6ccncc6)CC5)cc4)cc3)nc2c1.O=C(O)C(F)(F)F | 100 | 99 | 91 |
| O=C(/C=C/c1ccc2ccccc2c1)NCCCCCN1CCC(c2c[nH]c3ccccc23)CC1 | 90 | 4 | 18 |
| COc1c(C2CCN(CCCCNC(=O)c3cc(-c4ccc(Cl)cc4)[nH]c3C)CC2)ccc2c1CCCC2 | 100 | 91 | 53 |
| COc1ccc(CCNC(=O)c2ccc(-n3cc(NC(=O)c4cccnc4)cn3)cc2)cc1OC | 90 | 89 | 17 |
| Cc1ccc2[nH]c(-c3cc(-c4cccc(C#N)c4)cnc3N)nc2c1.O=C(O)C(F)(F)F | 100 | 99 | 40 |
| Cl.N#Cc1ccc2c(c1)CCN(CCC1CCC(NC(=O)/C=C/c3ccc(F)c4ccccc34)CC1)CC2 (stereo not drawn) | 95 | 19 | 29 |
| CC(C)(C)c1ccc(N2C(N)=NC(N)=NC2(C)C)cc1Cl.Cl | 94 | 3 | 51 |
| O=C(/C=C/c1ccc(Cl)c(Cl)c1)NCCCCCN1CCC(NC(=O)Nc2ccc(OC(F)F)cc2)CC1 | 100 | 18 | 33 |
| CCN(C(=O)NC)C1c2cc(C#N)ccc2OC(C)(C)C1O (stereo not drawn) | 96 | 2 | 3 |
| Cc1nc2c(s1)c(=O)cc(CCc1cccc(F)c1F)n2CC(=O)N(Cc1ccc(-c2ccc(C(F)(F)F)cc2)cc1)C1CCN(C(C)C)CC1.O=C(O)C(O)C(O)C(=O)O | 100 | 82 | 98 |
| CN(C)C(C)(C)CN(Cc1ccc(-c2ccc(C(F)(F)F)cc2)cc1)C(=O)Cn1c(CCc2cccc(F)c2F)nc(=O)c2ccccc21.O=C(O)C(O)C(O)C(=O)O | 95 | 67 | 64 |
| COc1cc2nc(N3CCC(CNC(=O)c4ccc(-c5ccc(O)cc5)cc4)CC3)nc(N)c2cc1OC.O=C(O)C(F)(F)F | 100 | 78 | 34 |
| CC(=O)Nc1ccc(C(=O)Nc2cccc(-c3ccc(-c4nc5cccc(C)c5[nH]4)cc3)c2)cn1 | 100 | 94 | 25 |
| NC1CCN(CCNCc2cccc(-c3ccc(-c4nc5cc(C(F)(F)F)ccc5[nH]4)cc3)c2)C1.O=C(O)C(F)(F)F (stereo not drawn) | 98 | 75 | 19 |
| CC(C)CCNCc1ccc(OCc2ccccc2COc2ccc(CNCCC(C)C)cc2I)c(I)c1.Cl | 100 | 78 | 99 |
| CC(=O)Nc1ccc(CCNC(C)Cc2ccc(C(=O)Nc3ccc(CC(C)NCCc4cccc(Cl)c4)cc3)cc2)cc1.Cl (stereo not drawn) | 100 | 84 | 50 |
| CCC1CN(S(=O)(=O)c2ccc3c(c2)NC(=O)CC(=O)N3)c2cc(Cl)ccc2O1 (stereo not drawn) | 99 | 65 | 0 |
| O=C(/C=C/c1ccc(Cl)c(Cl)c1)NCCCCCN1CCCN(C(=S)Nc2cccc(Cl)c2)CC1 | 93 | 7 | 19 |

| Compound | Inhibition [1] [%] | Inhibition [2] [%] | Inhibition [3] [%] |
| --- | --- | --- | --- |
| O=C(Nc1ccc(Oc2ccccc2)cc1)N[C@H]1CCN(Cc2ccc(OCCCN3CCCCC3)cc2)C1 | 100 | 6 | 13 |
| COc1ccc2nccc([C@@H](O)CN3CCC(NCCNc4ccccn4)CC3)c2c1.O=C(O)C(=O)O | 100 | 14 | 18 |
| CCOc1ccc(-c2nonc2NC(=O)c2cccs2)cc1OCC | 100 | 100 | 6 |
| COc1cccc(NC(=O)c2nc(N3CCN(c4ccncc4)CC3)ccc2Cl)c1.O=C(O)C(F)(F)F | 97 | 65 | 14 |
| O=C(O)C1Cc2c([nH]c3ccccc23)C(c2ccc(Cl)cc2Cl)N1 (stereo not drawn) | 91 | 100 | 7 |
| CN1CCN(c2ccnc3ccc(NC(=O)Nc4cccc5c(C#N)cccc45)cc23)CC1 | 91 | 40 | 0 |
| CCc1c(C)nc(-n2nc(C)cc2NC(=O)CCc2ccccc2)[nH]c1=O | 97 | 97 | 48 |
| CCOc1ccc2nc(C)cc(N/N=C/c3cccc([N+](=O)[O-])c3)c2c1 | 100 | 93 | 7 |
| Cc1cc2cc(NC(=O)Nc3ccnc4ccccc34)ccc2n1C.Cl | 90 | 33 | 17 |
| CCCCCCNC(=O)C1Cc2c([nH]c3ccc(F)cc23)C2(CCN(Cc3ccccc3)CC2)N1 (stereo not drawn) | 97 | 39 | 11 |
| CN(C)CCN(C)Cc1ccc(-c2ccc3c(Nc4ccc(Oc5ccccn5)cc4)ccnc3c2)o1 | 100 | 100 | 16 |
| O=C(O)/C=C\C(=O)O.c1cc(CN2CCCCC2)cc(OCCCNc2ccnc3ccccc23)c1 | 100 | 99 | 48 |
| C#CC[C@@H](NC(N)=O)C(=O)O | 97 | 0 | 1 |
| CC(=O)N(C)c1cccc(CNc2cc(C)nc(Nc3ccc(C)cc3)n2)c1 | 97 | 21 | 8 |
| Cn1cnc2c(SCc3ccccc3OCc3ccccc3)ncnc21 | 86 | 34 | 6 |
| Cn1cnc(CCNC(=O)c2ccc(-c3cccc(-c4nc5cc(C(F)(F)F)ccc5[nH]4)c3)cc2)c1 | 100 | 93 | 25 |
| O=[N+]([O-])c1ccc(-n2nc(Cc3ccccc3)n(Cc3cccc(F)c3)c2=S)c(C(F)(F)F)c1 | 100 | 100 | 4 |
| O=C(C=Cc1ccc(Br)cc1)N1CCC(CCN2CCC(c3c[nH]c4ccccc34)CC2)CC1 | 98 | 24 | 47 |
| CN1Cc2cc(NC(=O)/C=C/c3ccccc3Cl)ccc2C(C)(C)C1.Cl | 99 | 96 | 12 |
